The nature of assay [1]: viability loss with induced miR-34 in A549 – imaging, A549 dox-inducible miR-34, nuclei and caspase counts, primary screen (AID 1347080). Particulars: A549 miR-34 inducible, Hoechst nuclei count, 48 h.
Assay [2] can be described thus: MELAS cybrid and Rieske KO viability enhancers – cell-based, MELAS cybrids, Rieske KO mouse fibroblasts, CellTiter-Glo, primary screen (AID 1508586;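 active = mean z-score across replicates of 1.96 or higher in either the MELAS or the Rieske mutant cell line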;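 also: z relative to plate mean and SD of compound and empty wells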). Particulars: low glucose. (In general: Cellular ATP, detected with luciferase, serves as a proxy for viable cell number.)
The mark [3] stands for this setting: stronger effect = lower value, cell number ratio, induced over uninduced.
Setting [4] is: measured here: relative caspase fold change +Dox/-Dox.
The mark [5] stands for this setting: measured here: total cells with miR-34 induction, stronger effect = lower value.
The mark [6] stands for this setting: measured here: total cells without miR-34 induction.
The mark [7] stands for this setting: MELAS cybrid survival, CellTiter-Glo 48 h, stronger effect = higher value.
Where [8] appears, read: Rieske KO mouse fibroblast survival, CellTiter-Glo 72 h.

Activity calls are given as the source filed them.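 The calls were made as follows, unless noted: active = compounds whose cell count with miR-34 switched on is under 0.7 times the count with it off; inactive = the rest.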
Also: test concentration not given here.

Turning to `COc1cc2c(cc1OC)CC(=O)N(CCCN(C)CC1Cc3cc(OC)c(OC)cc31)CC2` (stereo not drawn), the values for the fold change in assay [1] (setting [3]) and in assay [1] (setting [4]) were 0.865 (inactive) and 1.23, respectively. For the same compound, the cell count amounted to 8090 in assay [1] (setting [5]) and 9350 in assay [1] (setting [6]). The z-score is -0.285 (inactive) in assay [2] (setting [7]) and 0.346 in assay [2] (setting [8]).
In the case of `CCn1c(N)c(C(=O)NC)c(=O)c2ccc(C#C[C@@](C)(O)COC)nc21`, the fold change is 0.913 (inactive) in assay [1] (setting [3]) and 0.578 in assay [1] (setting [4]). The cell count in assay [1] (setting [5]) amounted to 6630; in assay [1] (setting [6]) it was 7260. Besides, the results for the z-score in assay [2] (setting [7]) and in assay [2] (setting [8]) were -0.356 (inactive) and -0.157, respectively.
`OCC1OC(O[C@]2(CCl)OC(CCl)C(O)C2O)C(O)C(O)C1Cl` (stereo partly drawn): the figures for the fold change in assay [1] (setting [3]) and in assay [1] (setting [4]) were 0.895 (inactive) and 0.674, respectively. Besides, the results for the cell count in assay [1] (setting [5]) and in assay [1] (setting [6]) were 8040 and 8990, respectively. For the same compound, the z-score was -0.278 (inactive) in assay [2] (setting [7]) and -0.16 in assay [2] (setting [8]).
`CNc1nc(Nc2cn(C(C)(C)C#N)nc2C)ncc1C(F)(F)F`: the fold change in assay [1] (setting [3]) was 0.858 (inactive); in assay [1] (setting [4]), 0.457. Also, the cell count in assay [1] (setting [5]) is 7920; in assay [1] (setting [6]), 9230. In addition, the values for the z-score in assay [2] (setting [7]) and in assay [2] (setting [8]) were -0.302 (inactive) and 0.79, respectively.
As to `O=C(NCc1ccc(Oc2ccccc2)cc1)c1nc(-c2cc(Br)c(O)c(Br)c2)no1`, the values for the fold change in assay [1] (setting [3]) and in assay [1] (setting [4]) were 0.903 (inactive) and 0.842, respectively. Further, the cell count in assay [1] (setting [5]) was determined as 7380; in assay [1] (setting [6]) it was 8170. In addition, the z-score in assay [2] (setting [7]) was -0.2 (inactive); in assay [2] (setting [8]) it was -0.275.
As to `CC1CC[C@]2(C(=O)O)CC[C@]3(C)C(=CC[C@H]4[C@@]5(C)CC(O)C(O)[C@@](C)(CO)[C@@H]5CC[C@]43C)[C@H]2C1C` (stereo partly drawn), the fold change is 0.88 (inactive) in assay [1] (setting [3]) and 0.855 in assay [1] (setting [4]). For the same compound, the cell count in assay [1] (setting [5]) is 8330; in assay [1] (setting [6]) it was 9460. In addition, the z-score in assay [2] (setting [7]) is -0.312 (inactive); in assay [2] (setting [8]), 0.68.
Take `Fc1ccc(C(c2ccc(F)cc2)N2CCN(CC=Cc3ccccc3)CC2)cc1`: the fold change in assay [1] (setting [3]) is 0.899 (inactive); in assay [1] (setting [4]), 0.978. The cell count was 7880 in assay [1] (setting [5]) and 8760 in assay [1] (setting [6]). Moreover, the z-score in assay [2] (setting [7]) was -0.335 (inactive); in assay [2] (setting [8]), 0.411.
Consider `CCC1OC(=O)CC(O)C(C)C(OC2OC(C)C(O)C(N(C)C)C2O)C(CCN2CC(C)CC(C)C2)CC(C)C(=O)C=CC(C)=CC1COC1OC(C)C(O)C(OC)C1OC` (stereo not drawn), for which the fold change is 0.924 (inactive) in assay [1] (setting [3]) and 0.808 in assay [1] (setting [4]). In addition, the figures for the cell count in assay [1] (setting [5]) and in assay [1] (setting [6]) were 8240 and 8920, respectively. Besides, the figures for the z-score in assay [2] (setting [7]) and in assay [2] (setting [8]) were -0.194 (inactive) and -0.165, respectively.
On to `CC(=O)OC1C[C@@H]2CC[C@@H]3[C@@H](CC[C@]4(C)C(OC(C)=O)C([N+]5(C)CCCCC5)C[C@@H]34)[C@@]2(C)CC1N1CCCCC1` (stereo partly drawn), for which the fold change was 0.894 (inactive) in assay [1] (setting [3]) and 1.12 in assay [1] (setting [4]). Also, the cell count in assay [1] (setting [5]) amounted to 8090; in assay [1] (setting [6]), 9050. Also, the z-score is -0.47 (inactive) in assay [2] (setting [7]) and -0.53 in assay [2] (setting [8]).
On to `C#C[C@@]1(O)CC[C@H]2[C@@H]3CCC4=CC(=O)CC[C@@H]4[C@@H]3CC[C@@]21CC`, for which the fold change in assay [1] (setting [3]) is 0.929 (inactive); in assay [1] (setting [4]) it was 0.428. For the same compound, the cell count in assay [1] (setting [5]) is 7310; in assay [1] (setting [6]), 7880. Also, the z-score is -0.214 (inactive) in assay [2] (setting [7]) and 0.0474 in assay [2] (setting [8]).
As to `CCC(C(C)O)n1ncn(-c2ccc(N3CCN(c4ccc(OCC5CO[C@@](Cn6cncn6)(c6ccc(F)cc6F)C5)cc4)CC3)cc2)c1=O` (stereo partly drawn), the fold change in assay [1] (setting [3]) was 1.04 (inactive); in assay [1] (setting [4]), 0.726. For the same compound, the results for the cell count in assay [1] (setting [5]) and in assay [1] (setting [6]) were 4300 and 4130, respectively. The z-score in assay [2] (setting [7]) is -0.325 (inactive); in assay [2] (setting [8]) it was 0.236.
`O=C(O)CCCN1CCC(OC(c2ccc(Cl)cc2)c2ccccn2)CC1` (stereo not drawn): the fold change is 0.967 (inactive) in assay [1] (setting [3]) and 1.77 in assay [1] (setting [4]). In addition, the cell count is 8100 in assay [1] (setting [5]) and 8370 in assay [1] (setting [6]). The results for the z-score in assay [2] (setting [7]) and in assay [2] (setting [8]) were 0.387 (inactive) and -0.496, respectively.
For `Cc1[nH]c(C=C2C(=O)Nc3ccc(S(=O)(=O)Cc4c(Cl)cccc4Cl)cc32)c(C)c1C(=O)N1CCCC1CN1CCCC1` (stereo not drawn), the fold change was 0.833 (inactive) in assay [1] (setting [3]) and 1.46 in assay [1] (setting [4]). The cell count in assay [1] (setting [5]) was 4270; in assay [1] (setting [6]), 5130. For the same compound, the z-score in assay [2] (setting [7]) is -0.699 (inactive); in assay [2] (setting [8]), 0.101.
Regarding `O=C(NNc1nc2cc(F)ccc2n2cccc12)c1cnccn1`, the fold change in assay [1] (setting [3]) was 0.939 (inactive); in assay [1] (setting [4]) it was 0.345. For the same compound, the cell count was found to be 2180 in assay [1] (setting [5]) and 2330 in assay [1] (setting [6]). Further, the z-score in assay [2] (setting [7]) was 1.52 (inactive); in assay [2] (setting [8]), -2.55.
Regarding `N#CC(=Cc1ccc(O)c(O)c1)C(=O)NCc1ccccc1`, the fold change in assay [1] (setting [3]) was 0.901 (inactive); in assay [1] (setting [4]) it was 1.14. The cell count in assay [1] (setting [5]) turned out to be 6440; in assay [1] (setting [6]) it was 7150. Moreover, the z-score in assay [2] (setting [7]) was -0.517 (inactive); in assay [2] (setting [8]), 0.15.
In the case of `Cc1cc(Nc2cc(N3CCN(C)CC3)nc(C=Cc3ccccc3)n2)n[nH]1`, the values for the fold change in assay [1] (setting [3]) and in assay [1] (setting [4]) were 1.29 (inactive) and 1.19, respectively. Besides, the values for the cell count in assay [1] (setting [5]) and in assay [1] (setting [6]) were 1120 and 872, respectively. For the same compound, the results for the z-score in assay [2] (setting [7]) and in assay [2] (setting [8]) were 1.43 (inactive) and -2.06, respectively.
For the compound `CC(NCc1ccc(OCc2cccc(F)c2)cc1)C(N)=O` (stereo not drawn), the fold change in assay [1] (setting [3]) was 0.935 (inactive); in assay [1] (setting [4]), 1.08. The cell count in assay [1] (setting [5]) came out at 7820; in assay [1] (setting [6]), 8360. Further, the z-score in assay [2] (setting [7]) was -0.428 (inactive); in assay [2] (setting [8]) it was 0.667.
On to `CC1(C)S[C@H]2C(NC(=O)C(N)c3ccc(O)cc3)C(=O)N2C1C(=O)O` (stereo partly drawn), for which the fold change in assay [1] (setting [3]) was 1.01 (inactive); in assay [1] (setting [4]), 0.573. Moreover, the cell count in assay [1] (setting [5]) turned out to be 8190; in assay [1] (setting [6]), 8150. The z-score was -0.00212 (inactive) in assay [2] (setting [7]) and -0.0136 in assay [2] (setting [8]).
Consider `CC(NC(=O)C(Cc1ccccc1)NC(=O)OCc1ccccc1)C(=O)CF` (stereo not drawn), for which the fold change was 0.911 (inactive) in assay [1] (setting [3]) and 0.415 in assay [1] (setting [4]). Also, the cell count in assay [1] (setting [5]) came out at 8780; in assay [1] (setting [6]), 9640. Besides, the z-score in assay [2] (setting [7]) is -0.389 (inactive); in assay [2] (setting [8]) it was -0.551.
In the case of `CCn1c2ccccc2c2cc(Nc3ccnc(NCCCN4CCOCC4)n3)ccc21`, the fold change in assay [1] (setting [3]) was 1.23 (inactive); in assay [1] (setting [4]), 0.454. Moreover, the results for the cell count in assay [1] (setting [5]) and in assay [1] (setting [6]) were 2810 and 2280, respectively. Besides, the z-score in assay [2] (setting [7]) was -0.307 (inactive); in assay [2] (setting [8]), 0.428.
Consider `CC(=O)O[C@@]1(C(C)=O)CC[C@H]2[C@@H]3CCC4=CC(=O)CCC4=C3C(c3ccc(N(C)C)cc3)C[C@@]21C` (stereo partly drawn), for which the fold change in assay [1] (setting [3]) was 1.04 (inactive); in assay [1] (setting [4]) it was 0.797. The figures for the cell count in assay [1] (setting [5]) and in assay [1] (setting [6]) were 6660 and 6380, respectively. Further, the z-score in assay [2] (setting [7]) is -0.373 (inactive); in assay [2] (setting [8]), -0.0703.
For `COc1cc(C=CC(=O)C=C(O)C=Cc2ccc(O)c(OC)c2)ccc1O`, the fold change in assay [1] (setting [3]) was 0.901 (inactive); in assay [1] (setting [4]) it was 0.689. For the same compound, the cell count in assay [1] (setting [5]) was 8110; in assay [1] (setting [6]), 9000. The figures for the z-score in assay [2] (setting [7]) and in assay [2] (setting [8]) were -0.431 (inactive) and 0.0298, respectively.
`CCC1OC(=O)C(C)C(OC2C[C@@](C)(OC)C(O)C(C)O2)C(C)C(OC2OC(C)CC(N(C)C)C2O)[C@@](C)(O)CC(C)C(=O)C(C)C(O)[C@]1(C)O` (stereo partly drawn): the results for the fold change in assay [1] (setting [3]) and in assay [1] (setting [4]) were 0.879 (inactive) and 1.14, respectively. The cell count in assay [1] (setting [5]) is 7750; in assay [1] (setting [6]), 8820. Moreover, the figures for the z-score in assay [2] (setting [7]) and in assay [2] (setting [8]) were -0.0604 (inactive) and 0.782, respectively.
